Calls of active or inactive are those of the source. No rule for the calls is given here.

For the first test, the target named is L-lactate dehydrogenase (Plasmodium falciparum (isolate CDC / Honduras)) (UniProt Q27743). Kind of test: PfLDH activity inhibition – cell lysate, 3D7 strain, counter-screen for P. falciparum growth inhibition project (AID 2304).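 Also: 0% = vehicle and 100% = reference inhibitor.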 The settings on record: P. falciparum 3D7 crude extract, LDH APAD/NBT absorbance; at 2 µM; hits give high values. In general terms: A counterscreen serves to expose hits that act by an unwanted route or on another target.
L-lactate dehydrogenase (Plasmodium falciparum (isolate CDC / Honduras)), sequence (Q27743 whole entry, looked up): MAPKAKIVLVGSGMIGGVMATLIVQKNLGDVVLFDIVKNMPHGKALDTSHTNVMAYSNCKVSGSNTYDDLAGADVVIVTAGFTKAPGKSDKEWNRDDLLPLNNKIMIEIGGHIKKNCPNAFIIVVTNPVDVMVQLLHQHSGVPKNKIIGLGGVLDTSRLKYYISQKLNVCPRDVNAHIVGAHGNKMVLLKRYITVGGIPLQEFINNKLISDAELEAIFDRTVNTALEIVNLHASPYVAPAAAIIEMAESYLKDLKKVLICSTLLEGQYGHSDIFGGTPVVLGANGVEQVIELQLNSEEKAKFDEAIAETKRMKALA
As a reminder, the inhibition is the relative decrease from the control value, in per cent. As for `COc1ccc(N2CCN(CCCCNC(=O)c3ccc(NC(=O)c4ccc(Cl)cc4)cc3)CC2)c(OC)c1`, the inhibition is 6% (inactive).
With `Clc1ccc2c(NCCCCCCCCNc3ccnc4cc(Cl)ccc34)ccnc2c1`, the inhibition was 4% (inactive).
On the same count and under the same terms, under `CN1CCN(CCCN(Cc2cccc(-c3cccc(CNCCc4ccccc4)c3)c2)C(=O)Nc2ccccc2)CC1` stands 0% (inactive).
Still for that read-out and setting: under `Cc1nc(-c2cccc(Nc3nccc(NCC(O)c4ccccc4C(F)(F)F)n3)c2)cs1` (stereo not given) stands 5% (inactive); under `COc1ccc(NC(=O)CSc2nc(-c3ccccc3Cl)ns2)cc1`, 0% (inactive); under `Cc1cnc(NCCc2ccc(F)cc2)nc1N[C@@H](CC(C)C)C(=O)Nc1ccccc1`, -1% (inactive).
The same measure, in the same setting: under `COc1cc(CNC[C@@H](O)[C@H](Cc2ccccc2)NC(=O)c2cc(C3CCCC3)cc(N3CCCC3=O)c2)cc(OC)c1` stands 6% (inactive); under `Cc1cccc2[nH]c(-c3ccc(-c4cccc(CNCc5ccccc5)c4)cc3)nc12`, -1% (inactive).
For the compound `CN1N=C2c3ccccc3CCC2C1c1ccc(C#N)cc1` (stereo not given), the inhibition is 2% (inactive).
Same read-out and setting: under `Cc1c(C(=O)N2CCc3cc4nccc(N5CCN6CCC[C@H]6C5)c4cc32)cnn1-c1ccc(C#N)cc1` stands -3% (inactive); under `CCOc1cc(C)ccc1C1CCN(CCCCNC(=O)c2coc(-c3ccc(Cl)cc3)c2)CC1`, -3% (inactive); under `Cc1cc(N[C@@H](Cc2ccccc2)C(=O)NCc2cccs2)nc(NCCOc2ccccc2)n1`, -3% (inactive).
Same read-out and setting: the same measure for `COc1cc(COc2c(C)nc(N)nc2N)cc(OC)c1OC`: -9% (inactive).
Same read-out and setting: the same measure for `O=C(Nc1cccc(CN2CCCN(CC3CC3)CC2)c1)c1ccc(-c2ccccc2)cc1`: 6% (inactive); for `C=CCc1cc(Br)ccc1OCCCOc1c(N)nc(N)nc1N`: 4% (inactive); for `Clc1cccc(Nc2ccc3c(N4CCCCC4)ncnc3n2)c1`: 0% (inactive).
As to `CC(C)Oc1ccc(C=CC(=O)Nc2noc3ccccc23)cc1`, the inhibition was 4% (inactive).
In the case of `Cc1ccc2nc(C)cc(NN=Cc3ccc([N+](=O)[O-])o3)c2c1`, the inhibition was -4% (inactive).
The same measure, in the same setting: the same measure for `O=C(NC1CC1)c1cnc(N2CCN(Cc3ccc(Cl)cc3)CC2)c(Cl)c1`: 0% (inactive); for `Oc1ccc(CCNc2nc(NCCCOc3cc(CN4CCCCC4)ccc3F)nc(N3CCNCC3)n2)cc1`: -1% (inactive).
The same measure, in the same setting: under `Cc1nc(-c2ccc(-c3ccc(C(=O)Nc4ccc(I)c(OCCN5CCCC5)c4)cc3)c(C)c2)no1` stands -1% (inactive); under `c1ccc(C(c2ccccc2)N2CCN(C(c3cccnc3)c3nnnn3C3CCCC3)CC2)cc1` (stereo not given), 0% (inactive); under `Cc1cc(N)c2cc(NC(=O)c3cccc4ccccc34)ccc2n1`, 4% (inactive).
Take `COCCn1c(Sc2ccc(C#N)c([N+](=O)[O-])c2)nnc1-c1ccc(N(C)C)cc1`: the inhibition is -6% (inactive).
Same read-out and setting: under `COc1ccc(-c2nc3ccc(C)nc3nc2-c2ccc(OC)cc2)cc1` stands 4% (inactive); under `c1cc(-c2ccc(CN3CCN(c4ccncc4)CC3)cc2)cc(-c2nc3ccccc3[nH]2)c1`, -2% (inactive).
Turning to `Cn1nc(-c2ccc(S(=O)(=O)N3CCC(CCN4CCC(c5c[nH]c6ccccc56)CC4)CC3)s2)cc1C(F)(F)F`, the inhibition is 4% (inactive).
Still for that read-out and setting: under `CCCC(CNC(=O)c1cc2c(Cl)cc(Cl)cc2[nH]1)CNc1cc(=O)c2ccccc2[nH]1` (stereo not given) stands -5% (inactive); under `CN1CCC(N2CCC(Oc3cccc(C(=O)NCCCC4CCCC4)c3)CC2)CC1`, -3% (inactive).
Still for that read-out and setting: the same measure for `CCCc1cc(Cc2cnc(N)nc2N)cc(CCC)c1OCCCCC(=O)O`: -2% (inactive); for `O=C(NCC1CCC(C(=O)NCCN2CCCCC2)CC1)c1ccc(O)c(-c2ccc(Cl)c(Cl)c2)c1` (stereo not given): -1% (inactive).
Still for that read-out and setting: the same measure for `COc1ccc(Cc2c(C)nc3nc(N)nc(N)c3c2C)cc1OC`: -1% (inactive).
For the compound `CC(C)CCNCc1c(O)ccc2ccccc12`, the inhibition was 2% (inactive).
Same read-out and setting: under `CCn1c(C(C)C)cc2c3c(N)nc(N)nc3ccc21` stands 2% (inactive); under `COCCn1c(Sc2ncnc3sccc23)nc2ccccc21`, -6% (inactive); under `COc1ccccc1CCNc1nc(C)cc(N[C@@H](Cc2ccccc2)C(=O)NCc2cccs2)n1`, 1% (inactive).
Same read-out and setting: the same measure for `Cc1ccc2c(NN=Cc3cccc([N+](=O)[O-])c3)cc(C)nc2c1`: 5% (inactive); for `CCCCCCCN(Cc1ccc(OC(C)(C)C(=O)OCC)cc1)C(=O)Nc1ccccc1OCC`: -3% (inactive); for `COc1ccc(CNCc2ccc(-c3ccc(-c4nc5ccc(F)cc5[nH]4)cc3)cc2)cc1`: 5% (inactive).
Still for that read-out and setting: under `COc1ccc(OC)c(-c2cccc(-c3cccc(NC(=O)c4ccc([N+](=O)[O-])o4)c3)n2)c1` stands -7% (inactive).

System in the next test: not listed separately
As to the kind of experiment: inhibition of 3D7 malaria parasite growth – strain 3D7 (AID 2306).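 Also: 0% = DMSO wells and 100% = chloroquine plus artemisinin control wells.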 Conditions: P. falciparum 3D7 erythrocytic growth, LDH absorbance, 72 h; at 2 µM; hits give high values.
For the compound `COc1ccc(N2CCN(CCCCNC(=O)c3ccc(NC(=O)c4ccc(Cl)cc4)cc3)CC2)c(OC)c1`, the growth inhibition was 97% (active).
On the same count and under the same terms, the same measure for `Clc1ccc2c(NCCCCCCCCNc3ccnc4cc(Cl)ccc34)ccnc2c1`: 99% (active); for `CN1CCN(CCCN(Cc2cccc(-c3cccc(CNCCc4ccccc4)c3)c2)C(=O)Nc2ccccc2)CC1`: 97% (active); for `Cc1nc(-c2cccc(Nc3nccc(NCC(O)c4ccccc4C(F)(F)F)n3)c2)cs1` (stereo not given): 97% (active).
Turning to `COc1ccc(NC(=O)CSc2nc(-c3ccccc3Cl)ns2)cc1`, the growth inhibition was 96% (active).
The same measure, in the same setting: under `Cc1cnc(NCCc2ccc(F)cc2)nc1N[C@@H](CC(C)C)C(=O)Nc1ccccc1` stands 87% (active).
The same measure, in the same setting: under `COc1cc(CNC[C@@H](O)[C@H](Cc2ccccc2)NC(=O)c2cc(C3CCCC3)cc(N3CCCC3=O)c2)cc(OC)c1` stands 97% (active); under `Cc1cccc2[nH]c(-c3ccc(-c4cccc(CNCc5ccccc5)c4)cc3)nc12`, 102% (active).
Same read-out and setting: under `CN1N=C2c3ccccc3CCC2C1c1ccc(C#N)cc1` (stereo not given) stands 95% (active).
For the compound `Cc1c(C(=O)N2CCc3cc4nccc(N5CCN6CCC[C@H]6C5)c4cc32)cnn1-c1ccc(C#N)cc1`, the growth inhibition is 90% (active).
Same read-out and setting: the same measure for `CCOc1cc(C)ccc1C1CCN(CCCCNC(=O)c2coc(-c3ccc(Cl)cc3)c2)CC1`: 92% (active).
Same read-out and setting: under `Cc1cc(N[C@@H](Cc2ccccc2)C(=O)NCc2cccs2)nc(NCCOc2ccccc2)n1` stands 93% (active).
As for `COc1cc(COc2c(C)nc(N)nc2N)cc(OC)c1OC`, the growth inhibition was 100% (active).
For the compound `O=C(Nc1cccc(CN2CCCN(CC3CC3)CC2)c1)c1ccc(-c2ccccc2)cc1`, the growth inhibition is 96% (active).
The same measure, in the same setting: the same measure for `C=CCc1cc(Br)ccc1OCCCOc1c(N)nc(N)nc1N`: 92% (active).
The same measure, in the same setting: under `Clc1cccc(Nc2ccc3c(N4CCCCC4)ncnc3n2)c1` stands 97% (active).
Still for that read-out and setting: the same measure for `CC(C)Oc1ccc(C=CC(=O)Nc2noc3ccccc23)cc1`: 96% (active); for `Cc1ccc2nc(C)cc(NN=Cc3ccc([N+](=O)[O-])o3)c2c1`: 101% (active); for `O=C(NC1CC1)c1cnc(N2CCN(Cc3ccc(Cl)cc3)CC2)c(Cl)c1`: 93% (active).
Regarding `Oc1ccc(CCNc2nc(NCCCOc3cc(CN4CCCCC4)ccc3F)nc(N3CCNCC3)n2)cc1`, the growth inhibition is 101% (active).
As to `Cc1nc(-c2ccc(-c3ccc(C(=O)Nc4ccc(I)c(OCCN5CCCC5)c4)cc3)c(C)c2)no1`, the growth inhibition was 95% (active).
On the same count and under the same terms, under `c1ccc(C(c2ccccc2)N2CCN(C(c3cccnc3)c3nnnn3C3CCCC3)CC2)cc1` (stereo not given) stands 83% (active); under `Cc1cc(N)c2cc(NC(=O)c3cccc4ccccc34)ccc2n1`, 98% (active).
Same read-out and setting: under `COCCn1c(Sc2ccc(C#N)c([N+](=O)[O-])c2)nnc1-c1ccc(N(C)C)cc1` stands 89% (active); under `COc1ccc(-c2nc3ccc(C)nc3nc2-c2ccc(OC)cc2)cc1`, 91% (active); under `c1cc(-c2ccc(CN3CCN(c4ccncc4)CC3)cc2)cc(-c2nc3ccccc3[nH]2)c1`, 101% (active).
Same read-out and setting: under `Cn1nc(-c2ccc(S(=O)(=O)N3CCC(CCN4CCC(c5c[nH]c6ccccc56)CC4)CC3)s2)cc1C(F)(F)F` stands 94% (active).
Regarding `CCCC(CNC(=O)c1cc2c(Cl)cc(Cl)cc2[nH]1)CNc1cc(=O)c2ccccc2[nH]1` (stereo not given), the growth inhibition was 100% (active).
On the same count and under the same terms, under `CN1CCC(N2CCC(Oc3cccc(C(=O)NCCCC4CCCC4)c3)CC2)CC1` stands 101% (active); under `CCCc1cc(Cc2cnc(N)nc2N)cc(CCC)c1OCCCCC(=O)O`, 95% (active).
`O=C(NCC1CCC(C(=O)NCCN2CCCCC2)CC1)c1ccc(O)c(-c2ccc(Cl)c(Cl)c2)c1` (stereo not given): the growth inhibition was 91% (active).
Consider `COc1ccc(Cc2c(C)nc3nc(N)nc(N)c3c2C)cc1OC`, for which the growth inhibition is 93% (active).
Same read-out and setting: under `CC(C)CCNCc1c(O)ccc2ccccc12` stands 95% (active); under `CCn1c(C(C)C)cc2c3c(N)nc(N)nc3ccc21`, 92% (active); under `COCCn1c(Sc2ncnc3sccc23)nc2ccccc21`, 95% (active).
Consider `COc1ccccc1CCNc1nc(C)cc(N[C@@H](Cc2ccccc2)C(=O)NCc2cccs2)n1`, for which the growth inhibition is 100% (active).
On the same count and under the same terms, the same measure for `Cc1ccc2c(NN=Cc3cccc([N+](=O)[O-])c3)cc(C)nc2c1`: 102% (active).
Still for that read-out and setting: under `CCCCCCCN(Cc1ccc(OC(C)(C)C(=O)OCC)cc1)C(=O)Nc1ccccc1OCC` stands 93% (active).
Still for that read-out and setting: the same measure for `COc1ccc(CNCc2ccc(-c3ccc(-c4nc5ccc(F)cc5[nH]4)cc3)cc2)cc1`: 99% (active).
Consider `COc1ccc(OC)c(-c2cccc(-c3cccc(NC(=O)c4ccc([N+](=O)[O-])o4)c3)n2)c1`, for which the growth inhibition is 98% (active).

The record behind these values is PubChem BioAssay.
